# In PubChem BioAssay (Tox21):
# A number with no mark means an inactive call. Results filed as inconclusive are left out. Entries that show only a call come without a potency. Activity calls are given as the source filed them. Unless noted, the call rests on the fitted dose curve; in most records, active means well fitted curve in the direction sought with a large enough effect in the repeat runs; inconclusive means weak or mixed curves; inactive means no such curve, though single readings can be large; an effect the other way counts as inactive or inconclusive.
# Legend:
# [1] = qHTS assay for small molecule agonists of the p53 signaling pathway (AID 651631; calls by dose curve; further: nearly all actives have a fitted effect of over 15% in size)
# Method in brief: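 HCT-116 cells carrying a stable p53 response element–beta-lactamase reporter were plated, rested 5 h at 37 °C, then exposed to compound in DMSO for 16 h at 37 °C; reporter activity was read as FRET substrate fluorescence after 2 h at room temperature.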
# [2] = qHTS assay for small molecules that induce genotoxicity in human embryonic kidney cells expressing luciferase-tagged ATAD5 (AID 651632); further: nearly all actives have a fitted effect of over 15% in size
# Method in brief: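 HEK293T cells carrying luciferase-tagged ATAD5 were given compound or DMSO vehicle and incubated 16 hr at 37C, 5% CO2. Luciferase activity was read after 30 min at room temperature with Amplite; a rise signals genotoxic stress.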
# [3] = qHTS assay for small molecule agonists of the p53 signaling pathway - cell viability (AID 651633; calls by dose curve; further: series mostly up to about 83 µM; nearly all actives have a fitted effect of over 30% in size)
# Method in brief: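 p53RE-bla cells, seeded at 4,000 per well and rested 5 h at 37 C/5% CO2, received compounds in DMSO for 16 h at 37 C. CellTiter-Glo was then added, and luminescence was read after 30 min at room temperature to gauge cytotoxicity.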
# [4] = qHTS assay for small molecules that induce genotoxicity in human embryonic kidney cells expressing luciferase-tagged ATAD5 - cell viability (AID 651634; calls by dose curve; further: nearly all actives have a fitted effect of over 25% in size)
# Method in brief: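 HEK293T cells carrying luciferase-tagged ATAD5, 2,000 cells/well, exposed to compound for 15.5 hr at 37C. Viability read as live-cell protease activity by CellTiter-Fluor fluorescence after 30 min at 37C.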
# [5] = qHTS assay for small molecule disruptors of the mitochondrial membrane potential - cell viability (AID 720634; calls by dose curve;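 further: human HepG2 liver cancer cells; series mostly up to about 83 µM; nearly all actives have a fitted effect of over 20% in size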)
# Method in brief: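 HepG2 cells, 2,000 per well, attached overnight, then treated 1 hr at 37 C, 5% CO2. Viability read as ATP by CellTiter-Glo luminescence after 30 min at room temperature. Read in the same wells as the m-MPI membrane-potential dye assay.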
# [6] = qHTS assay for small molecule disruptors of the mitochondrial membrane potential (AID 720635); further: potency means the concentration at half of the fitted maximal effect
# Method in brief: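 HepG2 cells (2,000/well) attached overnight at 37C, then took compound for 1 hr at 37C, 5% CO2. Mito-MPS dye was added for 30 min; fluorescence was read at 490/535 nm (monomers) and 540/590 nm (aggregates).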
# [7] = qHTS assay to test for compound auto fluorescence at 590 nm (red) in HepG2 cells (AID 720674)
# Method in brief: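 Rose Bengal sodium served as the red fluorophore standard. HepG2 monolayers (overnight attachment, MEM with 10% FBS) were exposed to test compounds for 1 hr at 37 C and read at Ex 540/Em 590 nm.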
# [8] = qHTS assay to test for compound auto fluorescence at 535 nm (green) in HepG2 cells (AID 720675)
# [9] = qHTS assay to test for compound auto fluorescence at 590 nm (red) in HEK293 cells (AID 720679)
# Method in brief: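 Plates of HEK293 cells (10% dialyzed FBS) are treated with 23 nL compound or DMSO vehicle after a 4-5 hr attachment period, incubated overnight at 37C, and read for red fluorescence at 540/590nm.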
# [10] = qHTS assay to test for compound auto fluorescence at 460 nm (blue) in HEK293 cells (AID 720678)
# Method in brief: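 After cell attachment (4-5 hr, 37C), compounds were pinned onto HEK293 monolayers in 10% dialyzed FBS medium. The blue channel (405/460 nm) was read following overnight culture. Equivalency was calculated against triamterene.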
SMILES,Potency [1],outcome [2],Potency [3],Potency [4],Potency [5],Potency [6],outcome [7],outcome [8],outcome [9],outcome [10]
O=C(Cl)C(Cl)(Cl)Cl,inactive,inactive,inactive,inactive,inactive,inactive,inactive,inactive,inactive,
CCCOc1nn(C(=O)NS(=O)(=O)c2ccccc2C(=O)OC)c(=O)n1C,inactive,inactive,inactive,inactive,inactive,inactive,inactive,inactive,inactive,
O=C(Cl)/C=C/C(=O)Cl,inactive,inactive,inactive,inactive,inactive,inactive,inactive,inactive,inactive,
CON(C)C(=O)Nc1ccc(Br)cc1,inactive,inactive,inactive,inactive,inactive,,inactive,inactive,inactive,inactive
CCN(CCO)CCO,inactive,inactive,inactive,inactive,inactive,,inactive,inactive,inactive,inactive
N[C@@H]1C[C@H]1c1ccccc1,inactive,inactive,inactive,inactive,inactive,,inactive,inactive,inactive,inactive
Cn1c(N)nc2c3cccnc3ccc21,inactive,inactive,inactive,inactive,inactive,inactive,inactive,inactive,inactive,inactive
O=S1(=O)OCCO1,inactive,inactive,inactive,inactive,inactive,,inactive,inactive,inactive,inactive
CCOC(=O)N(C)N=O,inactive,inactive,inactive,inactive,inactive,inactive,inactive,inactive,inactive,
C/C(=N\NC(=O)Nc1cc(F)cc(F)c1)c1ncccc1C(=O)O,inactive,inactive,inactive,inactive,inactive,inactive,inactive,inactive,inactive,
CNC(=O)Oc1ccccc1C(C)C,inactive,inactive,inactive,inactive,inactive,,inactive,inactive,inactive,inactive
CCN[C@@H](C)Cc1ccccc1,inactive,inactive,inactive,inactive,inactive,,inactive,inactive,inactive,inactive
CC[C@H](N)c1ccccc1,inactive,inactive,inactive,inactive,inactive,,inactive,inactive,inactive,inactive
CNC(=O)O/N=C(/CSC)C(C)(C)C,inactive,inactive,inactive,inactive,inactive,,inactive,inactive,inactive,inactive
CC(C)NCC(O)c1ccc([N+](=O)[O-])cc1 (centres undefined),inactive,inactive,inactive,inactive,inactive,inactive,inactive,inactive,inactive,inactive
CC(C)C(C)(N)C#N (centres undefined),inactive,inactive,inactive,inactive,inactive,,inactive,inactive,inactive,inactive
CCC1(CC)C(=O)C=CNC1=O,inactive,inactive,inactive,inactive,inactive,inactive,inactive,inactive,inactive,
CC(C)(C)NC[C@H](O)c1ccc(O)cc1Cl,inactive,inactive,inactive,inactive,inactive,inactive,inactive,inactive,inactive,
ClCOCCl,inactive,inactive,inactive,inactive,inactive,inactive,inactive,inactive,inactive,
O=C(O)CBr,inactive,inactive,inactive,inactive,inactive,,inactive,inactive,inactive,inactive
CC(=O)CN(CC(C)=O)N=O,inactive,inactive,inactive,inactive,inactive,,inactive,inactive,inactive,inactive
Oc1ccc(Cc2ccc(O)cc2)cc1,inactive,inactive,inactive,inactive,inactive,54.9 µM (active),inactive,inactive,inactive,inactive
O=C(Cl)c1ccccc1,inactive,inactive,inactive,inactive,inactive,,inactive,inactive,inactive,inactive
CCN(CC)CCOC(=O)C(O)(c1ccccc1)c1ccccc1,inactive,inactive,inactive,inactive,inactive,inactive,inactive,inactive,inactive,
